A selection: hits, their analogues and other compounds. The true share with any hit is near 2.5%.
F508del corr – F508del CFTR correction, initial screen, CFBE line, single point; 350,000 compounds, 0.36% hits; activity (quench increase), % at 7.58 µM; CFBE cells, YFP halide quenching; stimulated with forskolin plus potentiator P3; % fluorescence drop versus neutral controls; AID 720511, 2013;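 active means mean added fluorescence quench of at least 8% versus neutral control, with both replicates also reaching 8%; inconclusive means only one of the mean or replicate conditions met; inactive means mean below 8% and not both replicates reaching 8%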;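 further: cells transiently co-express mutant CFTR-F508del with the halide-sensitive YFP; corrector assay measuring rescue of mutant channel to the surface after 24 h compound exposure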
PAX8 inh HTS – inhibitors of PAX8-driven TPO luciferase reporter, primary screen, RMG-I cells, single concentration. SteadyGlo, 24 h. AID 652154, 2013. 360,000 compounds, 1.2% hits. inhibition, % at 12.6 µM;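 active means mean replicate inhibition at least 60% with every replicate also reaching 60%; inconclusive means only one of the two criteria is met; inactive means mean below 60% and not all replicates reaching 60%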;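 further: luciferase light reporting Pax8 driven TPO promoter activity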
FXN GAA850 act – FXN promoter activators, primary screen, cell-based, luciferase luminescence, HEK293 lucGAA850; 360,000 compounds, 0.56% hits; AID 540364, 2011; activation, % at 6 µM; HEK293 lucGAA850 FXN promoter luciferase reporter, 24 h; percent of 10 µM SAHA response;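 active means activation above the average of all compounds screened plus 3 SD, cutoff fixed separately per campaign, cut at about 7.5% in these data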
HIV Env fusion – inhibitors of HIV-1 Env-driven cell-cell fusion, primary screen, HeLa-JRFL effector, CEM21 target cells, luciferase; inhibition, % at 12.3 µM; 360,000 compounds, 1.1% hits; AID 651610, 2012;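 active means mean replicate inhibition score of at least 50 and every replicate individually at or above 50; inconclusive means only one of the two criteria met; inactive means mean below 50 and not all replicates reaching 50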
EWS-Fli block – EWS/Fli-driven NR0B1 reporter inhibitors, primary screen, A673 cells, NR0B1 luciferase, luminescence, MLPCN library | viability-normalised | inhibition, % at 12.6 µM | 350,000 compounds, 0.67% hits | AID 651661, 2012;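 active means mean inhibition of at least 50% after viability correction, with every replicate also passing that limit; inconclusive means mean reaches 50% but only one of two replicates passes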;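 further: firefly luciferase signal divided by Alamar Blue viability fluorescence both relative to DMSO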
Each line names hits and unclear results; the compound was inactive in the other large screens; [ ] = another dose, or the depositor's remark.

CCOc1ccc(NC(=O)Nc2cccc(C(=O)O)c2)cc1	PAX8 inh HTS 99.4, HIV Env fusion 63.5, EWS-Fli block 90.8
COc1ccc(NC(=O)Nc2ccc3c(c2)C(=O)N([C@H](C)CO)C[C@H](C)[C@@H](CN(C)S(=O)(=O)c2ccccc2)OCCCC[C@H](C)O3)cc1	none (no result: FXN GAA850 act)
N#CC(C#N)=C(Nc1ccc(F)cc1)SCc1cccc(F)c1	PAX8 inh HTS 77.3, HIV Env fusion 61.1 (no result: F508del corr, EWS-Fli block)
COc1cccc(CN(Cc2ccco2)C(c2ccc(F)cc2)c2nnnn2C(C)(C)C)c1 (centres undefined)	none (no result: F508del corr, PAX8 inh HTS, HIV Env fusion, EWS-Fli block)
C=CCn1cc(/C=C/c2cc[n+](C)cc2)c2ccccc21	PAX8 inh HTS 93, HIV Env fusion inconclusive (no result: F508del corr)
CSc1ncccc1C(=O)OCC(=O)Nc1ccc(C)c(S(=O)(=O)N2CCOCC2)c1	HIV Env fusion 76
C=CCn1c(C)c(/C=C/c2cc[n+](C)cc2)c2ccccc21	none
CCOc1cc(N(CC)CC)ccc1/C=C(/C#N)c1nc2ccccc2[nH]1	none (no result: F508del corr, PAX8 inh HTS, EWS-Fli block)
CCC(=O)N1c2ccc(S(=O)(=O)N3CCN(c4ccc([N+](=O)[O-])cc4)CC3)cc2CC1C (centres undefined)	PAX8 inh HTS 68
CCCCn1c(SCC(=O)Nc2ccc3c(c2)OCO3)nc2c1c(=O)n(C)c(=O)n2C	HIV Env fusion 79.0 (no result: F508del corr, PAX8 inh HTS, EWS-Fli block)
O=C(N/N=C/c1ccccn1)c1cc(C2CC2)nc2ccccc12	none (no result: F508del corr, PAX8 inh HTS, HIV Env fusion, EWS-Fli block)
C[C@H](CO)N1C[C@H](C)[C@H](CN(C)C)Oc2ccc(NS(=O)(=O)c3ccc(F)cc3)cc2C1=O	none (no result: FXN GAA850 act, HIV Env fusion)
O=C(NC1CCCC(C(F)(F)F)C1)c1ccc([N+](=O)[O-])o1 (centres undefined)	PAX8 inh HTS 75.6 (no result: HIV Env fusion)
CO[C@@H]1CN(C)C(=O)c2cc(NC(=O)c3cccc(Oc4ccccc4)c3)ccc2OC[C@@H](C)NC[C@@H]1C	none (no result: PAX8 inh HTS, FXN GAA850 act, HIV Env fusion)
C[C@@H]1CN([C@H](C)CO)S(=O)(=O)c2ccc(/C=C/c3ccccc3)cc2O[C@@H]1CN(C)C(=O)Nc1cc(F)ccc1F	none (no result: FXN GAA850 act)
C[C@@H]1CCCCO[C@@H](CN(C)CC2CCCCC2)[C@H](C)CN([C@@H](C)CO)C(=O)c2cc(NC(=O)Nc3ccc(C(F)(F)F)cc3)ccc2O1	EWS-Fli block 76 (no result: FXN GAA850 act)
CN(C)c1cccc2c(S(=O)(=O)NCC3CCN(C(=O)C(=O)c4cc5ccccc5o4)CC3)cccc12	PAX8 inh HTS 62 (no result: FXN GAA850 act)
CC(=O)Nc1ccc(/C=N/N2C(C)CCCC2C)cc1 (centres undefined)	none
COc1ccccc1S(=O)(=O)N(C)C[C@H]1OCc2ccccc2-c2c(n(C)c3ccccc23)C(=O)N([C@H](C)CO)C[C@@H]1C	PAX8 inh HTS 61.9 (no result: FXN GAA850 act)
CCOC(=O)[C@]12CCCC=C1N(Cc1cccc3ccccc13)C(=O)[C@H](CC(=O)NCc1cccc(C(F)(F)F)c1)C2	F508del corr 11 (no result: FXN GAA850 act)
O=C(NCc1ccco1)C1CC(c2cc(C(F)(F)F)cc(C(F)(F)F)c2)=NO1 (centres undefined)	EWS-Fli block 75
C[C@H](CO)N1C[C@H](C)[C@@H](CN(C)Cc2cccnc2)Oc2ncc(-c3cccc(F)c3)cc2C1=O	none (no result: PAX8 inh HTS, FXN GAA850 act)
O=C(C[C@H]1CC[C@@H](NC(=O)Nc2ccccc2F)[C@@H](CO)O1)NCc1ccc(Cl)cc1	HIV Env fusion 59[16.7 µM] (no result: FXN GAA850 act)
COc1ccc2c3c(n(C)c2c1)[C@@H](CO)NCC31CN(C(=O)Nc2ccccc2F)C1	none (no result: PAX8 inh HTS, FXN GAA850 act, HIV Env fusion)
O=C(NCc1ccccc1)C1Cc2c(-c3ccc(Cl)cc3)ccnc2O1 (centres undefined)	F508del corr 9.2, EWS-Fli block 60
O=S(=O)(c1ccc(F)cc1)N1[C@@H]2CNC[C@H]1C2c1ccc(-c2ccccc2)cc1 (some centres undefined)	none (no result: FXN GAA850 act, HIV Env fusion)
CCOc1ccc(-c2ccc(SCC(=O)Nc3nnc(CC)s3)nn2)cc1	none
CCCCC(=O)N1CCN(c2ccc(OC)cc2[N+](=O)[O-])CC1	PAX8 inh HTS 87.2 (no result: HIV Env fusion)
Cc1cccc(-n2ncc3c(N4CCCC4)ncnc32)c1	none (no result: F508del corr, PAX8 inh HTS, EWS-Fli block)
C[C@@H]1CCCCO[C@@H](CN(C)C(=O)NC2CCCCC2)[C@@H](C)CN([C@H](C)CO)C(=O)c2cc(NC(=O)Nc3ccc(C(F)(F)F)cc3)ccc2O1	none (no result: FXN GAA850 act)
CCN(CC)CCCNc1ccc2ncn3c4ccc(O)cc4c(=O)c1c23	F508del corr 20 (no result: PAX8 inh HTS)
COc1ccc2c3c([nH]c2c1)[C@H](CO)N(C(=O)c1ccc(F)cc1)CC31CN(S(=O)(=O)c2cccs2)C1	none (no result: PAX8 inh HTS, FXN GAA850 act, HIV Env fusion)
C[C@H](CO)N1C[C@H](C)[C@H](CN(C)Cc2ccc(-c3ccccc3)cc2)Oc2ccc(NC(=O)NC3CCCCC3)cc2CC1=O	none (no result: FXN GAA850 act)
CC1CCc2nc(NC(=O)c3ccc(S(=O)(=O)N4CCCc5ccccc54)cc3)sc2C1 (centres undefined)	none (no result: F508del corr, PAX8 inh HTS, HIV Env fusion, EWS-Fli block)
O=S(=O)(c1cc(F)ccc1F)N1CCC2(CC1)OCCO2	HIV Env fusion 59.7 (no result: EWS-Fli block)
O=C(Nc1cccc(F)c1)N1CC(=O)N2[C@H](C1)[C@@H](c1ccc(-c3ccc(F)cc3)cc1)[C@@H]2CO	none (no result: FXN GAA850 act, HIV Env fusion)
O=C(C[C@@H]1C=C[C@@H](NC(=O)Nc2cc(F)ccc2F)[C@@H](CO)O1)NCc1ccc2c(c1)OCO2	none (no result: PAX8 inh HTS, FXN GAA850 act, HIV Env fusion, EWS-Fli block)
COc1ccccc1Nc1cc2cc(Br)ccc2c(=O)[nH]1	none
CC(C)(C)c1ccc(S(=O)(=O)N2CCN(C3CCCC3)CC2)cc1	none
COc1ccc(NC(=O)CC2C(=O)N(c3ccccc3)C(=O)N2CCc2cccs2)cc1 (centres undefined)	PAX8 inh HTS 68.1 (no result: HIV Env fusion)
CCc1cnc(N2[C@@H](C#N)[C@H](c3ccc(C#CC(C)C)cc3)[C@@H]2CO)s1	none (no result: FXN GAA850 act, HIV Env fusion)
CCCOc1cc(N(CC)CC)ccc1/C=C(/C#N)c1nc2ccc(C)cc2[nH]1	F508del corr 33.7 (no result: PAX8 inh HTS, HIV Env fusion)
C[C@@H]1CCCCO[C@@H](CN(C)CC2CCCCC2)[C@@H](C)CN([C@H](C)CO)C(=O)c2cc(NC(=O)Nc3ccc(C(F)(F)F)cc3)ccc2O1	none (no result: FXN GAA850 act)
C[C@@H]1CCCCO[C@H](CN(C)CC2CCCCC2)[C@H](C)CN([C@@H](C)CO)C(=O)c2cc(NC(=O)Cc3ccccc3)ccc2O1	EWS-Fli block 73 (no result: FXN GAA850 act)
C/C=C/c1ccc2c(c1)O[C@@H](CN(C)C(=O)C1CC1)[C@H](C)CN([C@H](C)CO)S2(=O)=O	none (no result: PAX8 inh HTS, FXN GAA850 act)
C[C@H](CO)N1C[C@H](C)[C@@H](CN(C)C(=O)C2CC2)OCc2ccccc2-c2ccccc2C1=O	none (no result: FXN GAA850 act)
CCCOP(=O)(OCCC)C(Nc1cccc(C(F)(F)F)c1)c1ccc(C)cc1 (centres undefined)	HIV Env fusion 80.6 (no result: F508del corr, PAX8 inh HTS, EWS-Fli block)
C[C@H]1CN([C@@H](C)CO)C(=O)CCCn2nncc2CO[C@@H]1CN(C)S(=O)(=O)c1ccc(Oc2ccccc2)cc1	none (no result: FXN GAA850 act, HIV Env fusion)
COCCN(C(=O)CCl)C(C(=O)NC1CCCCC1)c1ccccc1C (centres undefined)	HIV Env fusion 60.1 (no result: F508del corr, EWS-Fli block)
CCOC(=O)C1=C[C@@H](C2CCCC2)N(S(=O)(=O)c2ccc([N+](=O)[O-])cc2)[C@H]1c1ccccc1	HIV Env fusion 55 (no result: FXN GAA850 act)
